Reference: PubChem BioAssay AID1159580 (chemical genetic matrix, 2015)
Where “and” joins values, the source holds several entries; their conditions need not be identical. Equal values may be shown once. The campaign covered roughly 5,500 compounds. About 2,000 (36%) were called active. Inconclusive results (about 18%) are left out. Rule as the data show it: active = normalized growth mostly below about 0.91 (no sharp cut-off); inconclusive = no clear call, values can overlap the other calls; inactive = mostly above about 0.92. The list shows a part of the results.

Experiment: chemical genetic growth profiling, strain panel (AID 1159580);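 also: tested at 20 µM; growth read once vehicle control cultures reached saturation at 30 °C; 1 = growth at the plate median or of vehicle wells; lower values mean less growth of the strain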
Details: S. cerevisiae deletion strains, growth OD

Measured: normalized growth

Nc1ccc(S(=O)(=O)Nc2nccs2)cc1
inactive: locus YAL013W, strain DEP1, active compounds read low 1.01 | locus YAL021C, strain ccr4, active compounds read low 1.02 | locus YAL026C, strain drs2, active compounds read low 1.01 | locus YAL030W, strain snc1, active compounds read low 1.02 | locus YBL061C, strain skt5, active compounds read low 1.01 | locus YBR009C, strain hhf1, active compounds read low 1 | locus YBR021W, strain FUR4, active compounds read low 1 | locus YBR023C, strain chs3, active compounds read low 1.03 | locus YBR171W, strain sec66, active compounds read low 1.03 | locus YBR229C, strain ROT2, active compounds read low 1 | locus YBR231C, strain swc5, active compounds read low 1.04 | locus YBR279W, strain paf1, active compounds read low 1.01 | locus YCL011C, strain gbp2, active compounds read low 1.01 | locus YCL016C, strain dcc1, active compounds read low 1 | locus YCL029C, strain bik1, active compounds read low 0.998 | locus YCL069W, strain vba3, active compounds read low 1.01 | locus YCR088W, strain abp1, active compounds read low 1.01 | locus YDL005C, strain med2, active compounds read low 1.01 | locus YDL035C, strain GPR1, active compounds read low 1.04 | locus YDL040C, strain nat1, active compounds read low 1.02 | locus YDL074C, strain BRE1, active compounds read low 1.01 | locus YDL101C, strain DUN1, active compounds read low 1 | locus YDL134C, strain PPH21, active compounds read low 1.01 | locus YDL185W, strain tfp1, active compounds read low 1.01 | locus YDL192W, strain arf1, active compounds read low 1.01 | locus YDR001C, strain nth1, active compounds read low 1.02 | locus YDR069C, strain doa4, active compounds read low 1.02 | locus YDR101C, strain arx1, active compounds read low 1 | locus YDR137W, strain rgp1, active compounds read low 1.02 | locus YDR150W, strain NUM1, active compounds read low 1.01 | locus YDR159W, strain sac3, active compounds read low 1.02 | locus YDR162C, strain NBP2, active compounds read low 1.02 | locus YDR195W, strain ref2 1.01 | locus YDR297W, strain sur2, active compounds read low 1.02 | locus YDR318W, strain mcm21, active compounds read low 0.985 | locus YDR334W, strain swr1, active compounds read low 1.01 | locus YDR335W, strain msn5, active compounds read low 1.02 | locus YDR388W, active compounds read low 0.995 | locus YDR392W, strain spt3, active compounds read low 0.954 | locus YDR502C, strain sam2, active compounds read low 1.01 | locus YEL003W, strain gim4, active compounds read low 1.02 | locus YEL037C, strain rad23, active compounds read low 1.01 | locus YEL061C, strain CIN8 (second series), active compounds read low 1.01 | locus YEL061C, strain CIN8, active compounds read low 1 | locus YER015W, strain faa2, active compounds read low 1.04 | locus YER016W, strain bim1, active compounds read low 0.997 | locus YER110C, active compounds read low 0.995 | locus YER111C, strain swi4, active compounds read low 1.01 | locus YER155C, strain BEM2 (second series), active compounds read low 1.01 | locus YER155C, strain BEM2, active compounds read low 0.996 | locus YER167W, strain BCK2, active compounds read low 1.03 | locus YFR010W, strain ubp6, active compounds read low 1.02 | locus YGL078C, strain dbp3, active compounds read low 1.01 | locus YGL086W, strain mad1, active compounds read low 1.02 | locus YGL167C, strain pmr1, active compounds read low 1.02 | locus YGL173C, strain kem1, active compounds read low 1.02 | locus YGL227W, strain vid30, active compounds read low 1.02 | locus YGL240W, strain doc1, active compounds read low 1.02 | locus YGL248W, strain PDE1, active compounds read low 1.02 | locus YGL253W, strain hxk2, active compounds read low 1.02 | locus YGR078C, strain PAC10, active compounds read low 1 | locus YGR135W, strain pre9, active compounds read low 1.01 | locus YGR229C, strain SMI1, active compounds read low 1.01 | locus YGR252W, strain gcn5, active compounds read low 1.06 | locus YHR013C, strain ard1, active compounds read low 1 | locus YHR027C, strain rpn1, active compounds read low 1.02 | locus YHR030C, strain SLT2, active compounds read low 1.01 and 0.999 | locus YHR079C, strain IRE1 (second series), active compounds read low 0.995 | locus YHR079C, strain IRE1, active compounds read low 1.03 | locus YHR094C, strain hxt1, active compounds read low 0.99 | locus YHR129C, strain ARP1, active compounds read low 1 | locus YHR142W, strain chs7, active compounds read low 1.01 | locus YHR200W, strain rpn10, active compounds read low 1 | locus YIL066C, strain RNR3, active compounds read low 1.02 | locus YIL073C, strain SPO22, active compounds read low 1 | locus YIL125W, strain kgd1, active compounds read low 1.01 | locus YIR030C, strain dcg1, active compounds read low 0.995 | locus YJL092W, strain hpr5, active compounds read low 1.01 | locus YJL095W, strain BCK1 (second series), active compounds read low 1.02 | locus YJL095W, strain BCK1, active compounds read low 1 | locus YJL115W, strain asf1, active compounds read low 1.02 | locus YJL129C, strain trk1, active compounds read low 1.02 | locus YJL134W, strain LCB3, active compounds read low 1.01 | locus YJL154C, strain vps35, active compounds read low 1.01 | locus YJL164C, strain tpk1, active compounds read low 0.996 | locus YJL166W, strain qcr8, active compounds read low 1.03 | locus YJL168C, strain set2, active compounds read low 0.992 | locus YJL187C, strain SWE1 (second series), active compounds read low 1.01 | locus YJL187C, strain SWE1, active compounds read low 1.02 | locus YJR043C, strain POL32, active compounds read low 1 | locus YJR066W, strain TOR1, active compounds read low 0.939
